According to PubChem BioAssay (NCATS):
Results filed as inconclusive are left out. Unmarked numbers belong to inactive results. Active and inactive are the calls of the source. The call rests on the fitted dose curve; in most records, active means well fitted inhibition curve with a large enough effect; inconclusive means small, poorly fitted or top-dose-only effect; inactive means flat fitted curve, though single readings scatter.

test: P-glycoprotein substrates identified in KB-8-5-11 adenocarcinoma cell line, qHTS therapeutic library screen (AID 1346987); conditions: KB-8-5-11 (P-gp overexpressing) viability, CellTiter-Glo, 72 h; series mostly up to 44.5 µM; activity change, negative = cytotoxicity: at the top concentration; further: nearly all actives have a fitted effect of over 65% in size
How it was run: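 Luminescence from CellTiter-Glo, read 5 min after addition, quantified survival of KB-8-5-11 (P-gp-overexpressing) cells exposed to compounds for 72 h. AC50 was derived from concentration-response curves.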
On the % scale 0 is the no-effect control and ±100 the full control effect; potency means the concentration at half of the fitted maximal effect.

Compound | activity change, negative = cytotoxicity | Potency | outcome
Cc1cc(Nc2ccc(NC(=O)c3ccc(Nc4ccnc5ccccc45)cc3)cc2)nc(N)n1 | -46.3% |  | 
COc1ccc(-c2ccc3c(N4CCOCC4)nc(N4CC(C)OC(C)C4)nc3n2)cc1CO (stereo not drawn) |  | 651 nM (active) | 
OC[C@H]1O[C@@H](OCCc2ccccc2)[C@H](O[C@@H]2OC[C@](O)(CO)[C@H]2O)[C@@H](O)[C@@H]1O | 0.168% [at 17.3 µM] |  | 
CC(c1ncncc1F)C(O)(Cn1cncn1)c1ccc(F)cc1F (stereo not drawn) |  |  | inactive
CC1(C(=O)O)CCCC2(C)C3CCC4CC3(CCC12)CC4=O (stereo not drawn) | 8.09% |  | 
CC1(C)CCCC2(C)C=C(C(=O)O)C(O)CC12 (stereo not drawn) |  |  | inactive
Cc1csc(NC(=O)c2ccc(COc3cccc(Cl)c3)o2)n1 | -23% |  | 
COc1ccc(F)cc1-c1cc(NC(=O)[C@@H]2CCCNC2)ncc1Cl |  | 326 nM (active) | 
COc1cc2c(cc1OC)[C@@H]1[C@H](O)[C@@H](OC)C=C3CCN(C2)[C@H]31 |  | 5700 nM (active) | 
COc1ncc(Nc2ncc([C@@H](C)N3CCN(S(C)(=O)=O)CC3)cc2-c2nc(C)nc(N)n2)cc1F |  | 6510 nM (active) | 
COc1cc(/C=C/C(=O)OC[C@H]2O[C@@](CO)(O[C@H]3O[C@H](CO)[C@@H](O)[C@H](O)[C@H]3O)[C@@H](OC(=O)/C=C/c3ccc(O)c(OC)c3)[C@@H]2O)ccc1O | -7.23% [at 17.3 µM] |  | 
C[C@H]1[C@H](O)O[C@@H]2O[C@@]3(C)CC[C@H]4[C@H](C)CC[C@@H]1[C@@]24OO3 |  | 11600 nM (active) | 
O=S(=O)(Nc1ccccn1)c1ccc(N=Cc2c(O)[nH]c3ccc4ncsc4c23)cc1 |  |  | inactive [at 9.29 µM]
C[C@@H]1C(=O)OC[C@H]2C(C(=O)O)=C[C@@H]3CC(C)(C)C[C@]312 | 1.48% |  | 
CC(=O)c1c(O)cc(O[C@@H]2O[C@H](CO)[C@@H](O)[C@H](O)[C@H]2O)cc1O |  |  | inactive
COCCN1CCN(Cc2ccc(-c3n[nH]c4c3C(=O)c3c(NC(=O)NN5CCOCC5)cccc3-4)cc2)CC1 |  | 2590 nM (active) | 
CCCCOC(=O)NC(=O)C1c2ccccc2Oc2ccccc21 | 1.24% |  | 
COc1ccccc1NC(=O)OCC1CCN(C(=O)OC(C)(C)C)CC1 | -19.3% |  | 
COC1CC(OC2CCC3(C)C(=CCC4C3C(OC(C)=O)C(OC(=O)/C=C/c3ccccc3)C3(C)C(C(C)O)CCC43O)C2)OC(C)C1OC1CC(OC)C(OC2OC(C)C(OC3OC(CO)C(O)C(O)C3O)C(OC)C2O)C(C)O1 (stereo not drawn) |  |  | inactive [at 9.29 µM]

Compound | activity change, negative = cytotoxicity | Potency | outcome
C[C@@]12CC[C@@H]3[C@@](CC[C@H]4[C@@]3(C)CCC[C@@]4(C)C(=O)O)(CC1=O)C2 | 3.94% |  | 
C[C@@H]1CC[C@]2(C(=O)O)CC[C@]3(C)C(=CCC4[C@@]5(C)C[C@@H](O)[C@H](O)[C@@](C)(CO)C5CC[C@]43C)C2[C@]1(C)O (stereo partly drawn) | 0.128% [at 17.3 µM] |  | 
C=C1C[C@]23C[C@H]1CC[C@H]2[C@@]1(C)CCC[C@@]2(C)C(=O)O[C@@H]([C@@H]3O)[C@@H]12 | -3.11% |  | 
CCOc1cc(N2CCC(O)CC2)ccc1Nc1ncc2c(n1)N(C1CCCC1)CCC(=O)N2C |  | 11600 nM (active) | 
CCc1cnn2c(NCc3ccc[n+]([O-])c3)cc(N3CCCCC3CCO)nc12 (stereo not drawn) |  | 206 nM (active) | 
C[C@@H]1CC[C@]2(C(=O)OC3OC(CO)C(O)C(O)C3O)CC[C@]3(C)C(=CCC4[C@@]5(C)CC[C@H](O)[C@](C)(C(=O)O)C5CC[C@]43C)C2[C@]1(C)O (stereo partly drawn) |  |  | inactive [at 17.3 µM]
CCC(CC)C(=O)Nc1sc2c(c1C#N)CCC(C(C)(C)CC)C2 (stereo not drawn) | -13.3% |  | 
Nc1nc2c(ncn2[C@@H]2O[C@H](CO)[C@@H](O)[C@H]2O)c(=O)[nH]1 |  |  | inactive
C=C1CN(Cc2ccc(C(=O)Nc3ccccc3N)cc2)C(=O)c2ccccc21 |  | 1300 nM (active) | 
CC(C)c1cc(C(=O)N2CC[C@H](NC(=O)C3CC3)C2)n[nH]1 | -8.08% |  | 
CC(C)CN(C[C@@H](O)[C@H](Cc1ccccc1)NC(=O)O[C@@H]1CO[C@H]2OCC[C@H]21)S(=O)(=O)c1ccc(N)cc1 | -1.58% |  | 
O=C(OC[C@H]1O[C@H](O[C@]2(CO)O[C@H](CO)[C@@H](O)[C@@H]2O)[C@H](O)[C@@H](O)[C@@H]1O)c1ccccc1 |  |  | inactive [at 17.3 µM]
CC1OC(OC2C(C)OC(OC3C(OC(=O)C45CCC(C)(C)CC4C4=CCC6C7(C)CCC(OC8OC(C(=O)O)C(O)C(O)C8OC8OC(CO)C(O)C(OC9OC(C)C(O)C(O)C9O)C8O)C(C)(CO)C7CCC6(C)C4(C)CC5)OC(CO)C(O)C3O)C(O)C2O)C(O)C(O)C1O (stereo not drawn) | 1.71% [at 9.29 µM] |  | 
NCCCNc1ccc(Nc2nccc(Nc3cc(C4CC4)[nH]n3)n2)cc1 |  | 1300 nM (active) | 
COC(=O)C1(C)c2[nH]c3ccccc3c2CCN1C(=O)CCl (stereo not drawn) |  | 10300 nM (active) | 
COC(=O)C[C@H]1[C@]2(C)C3=C(C)[C@H](c4ccoc4)C[C@H]3O[C@@H]2[C@H](OC(C)=O)C2[C@](C)(C(=O)OC)C=CC(=O)[C@@]21C (stereo partly drawn) | -13.2% [at 17.3 µM] |  | 
CCC(C)C(=O)OC1CC(O)C23C4OCC5(C(O)CC2C1(C)C(O)O4)C3C(=O)C(O)C1(C)C(O)(c2ccoc2)CC2OC251 (stereo not drawn) |  |  | inactive [at 17.3 µM]
CC1(C)CC[C@]2(C(=O)O[C@@H]3O[C@H](CO)[C@@H](O)[C@H](O)[C@H]3O)CC[C@]3(C)C(=CCC4[C@@]5(C)CC[C@H](O[C@@H]6O[C@H](C(=O)O)[C@@H](O)[C@H](O[C@@H]7O[C@H](CO)[C@H](O)[C@H](O)[C@H]7O)[C@H]6O)C(C)(C)C5CC[C@]43C)C2C1 (stereo partly drawn) |  |  | inactive [at 9.29 µM]
Cc1cc(C)nc(NS(=O)(=O)c2ccc(NC(=S)NC(=O)COc3ccc(Br)cc3Cl)cc2)n1 |  |  | inactive
